Bioassay records deposited in PubChem BioAssay by several laboratories.
Sampled rows, rich in hits. Any-hit rate of the full collection: about 0.61%.
Htt clearance = clearance of mutant huntingtin inclusions, primary screen, imaging, HeLa Exon1htt(103Q)mCFP, confocal imaging. aggregate imaging; zero = plate's median compound well. inhibition, % at 1.5 µM. 0.42% of 47,000 active. AID 853, 2007;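 active = inhibition of aggregate fluorescence above about 70%, also judged a hit by eye on the cell image, limit read from the data, passing the limit was not always enough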;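 note: cells exposed to compound for three days before fixation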
CatS inh = inhibitors of human cathepsin S, biochemical, compound mixtures; P25774; recombinant cathepsin S, AMC dipeptide fluorescence, pooled mixtures; inhibition, %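 (tested at 5 µM per compound within 10-compound mixtures)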; 0.06% of 62,000 active; in the data active = inhibition above about 32%, passing the limit was not always enough;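 note: 0% = enzyme without compound and 100% = blank without enzyme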
WNV NS2B-NS3 inh = inhibitors of WNV NS2B-NS3 protease, primary screen, biochemical, fluorogenic substrate; 0.18% of 65,000 active; z-score (test concentration not listed); fluorogenic substrate Ex360/Em465; active compounds read low; in the data active = z-score below about -3
Target sequence (P06935 1371-1501 limits assumed): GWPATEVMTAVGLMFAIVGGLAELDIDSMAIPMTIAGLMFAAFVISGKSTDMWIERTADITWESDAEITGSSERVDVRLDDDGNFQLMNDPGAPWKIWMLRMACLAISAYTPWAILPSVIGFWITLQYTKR
Target sequence (P06935 1502-1679 limits assumed): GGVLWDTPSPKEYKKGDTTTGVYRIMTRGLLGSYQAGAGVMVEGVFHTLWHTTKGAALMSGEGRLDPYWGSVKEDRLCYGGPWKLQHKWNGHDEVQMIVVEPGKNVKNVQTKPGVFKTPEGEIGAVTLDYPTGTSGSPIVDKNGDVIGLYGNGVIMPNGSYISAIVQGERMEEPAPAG
CatB mix inh = cathepsin B inhibitors from pooled compounds, primary screen, biochemical, compound mixtures, AMC fluorescence; Purified cathepsin B, AMC dipeptide fluorescence; inhibition, %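 (ten-compound pools at 5 µM per compound and 50 µM total)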; 0.06% of 62,000 active; AID 488, 2006; in the data active = inhibition above about 22%, passing the limit was not always enough;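 note: 0% = enzyme without compound and 100% = no enzyme blank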
CatL block = inhibitors of human cathepsin L, biochemical; Procathepsin L (Homo sapiens), P07711; AID 460, 2006; 0.17% of 58,000 active; purified cathepsin L, fluorogenic substrate, fluorescence; inhibition, %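 (tested at 10 µM)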; in the data active = inhibition above about 45%;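 note: 0% = enzyme with no compound and 100% = no enzyme blank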
Target sequence (P07711 114-288 limits assumed): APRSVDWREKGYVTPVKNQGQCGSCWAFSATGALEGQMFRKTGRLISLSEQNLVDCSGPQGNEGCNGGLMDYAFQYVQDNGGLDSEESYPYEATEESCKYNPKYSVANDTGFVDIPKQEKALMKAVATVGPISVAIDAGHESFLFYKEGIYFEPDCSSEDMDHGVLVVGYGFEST
Target sequence (P07711 292-333 limits assumed): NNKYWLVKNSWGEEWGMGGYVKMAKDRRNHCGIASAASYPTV
CatB inh = human cathepsin B inhibitors, primary screen, biochemical, fluorogenic substrate. inhibition, %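 (tested at 10 µM)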. purified cathepsin B, fluorescence. 0.1% of 63,000 active; in the data active = inhibition above about 21%;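 note: 0% = enzyme with no compound and 100% = no enzyme blank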
* hit, by the source's call.

Results for O=C(NC1CC1)c1nc2c(nnn2Cc2ccccc2Cl)c(=O)[nH]1 ?
Htt clearance: -34

How did C=CCN=C(CC)C1=C(O)CCCC1=O do in these assays?
Htt clearance: 5; CatS inh: 14; WNV NS2B-NS3 inh: -0.23; CatB mix inh: 6; CatL block: 22; CatB inh: 0

Results for CC(C)(C)C(=O)NC1CCN(S(C)(=O)=O)CC1 ?
Htt clearance: 40

What do the screens show for `CC(Cc1c[nH]c2ccccc12)NC(=O)C1CCCNC1=O` (stereo unspecified)?
Htt clearance: 87*; CatS inh: -16; WNV NS2B-NS3 inh: -0.44; CatB mix inh: -4; CatL block: -3; CatB inh: -4

How did CCCN(CCC)CCNC(=O)C(NS(=O)(=O)c1ccc2c(c1)CCC(=O)N2)c1ccccc1 (stereo unspecified) do in these assays?
Htt clearance: -17; CatS inh: 82*; WNV NS2B-NS3 inh: -0.33; CatB mix inh: 7; CatL block: 25; CatB inh: 1

What do the screens show for `COc1ccc(C2CC(=O)C=C(NCCC(C)C)C2)cc1` (stereo unspecified)?
Htt clearance: -20

What do the screens show for `COc1ccccc1OCC(=O)Nc1oc(-c2ccccc2)c(-c2ccccc2)c1C#N`?
Htt clearance: -61; CatS inh: 4; WNV NS2B-NS3 inh: -0.69; CatB mix inh: -3; CatB inh: 55*

What do the screens show for `CCN1C(=O)c2cccc3c(S(=O)(=O)Nc4c(C)n(C)n(-c5ccccc5)c4=O)ccc1c23`?
CatS inh: -6; WNV NS2B-NS3 inh: -0.95; CatB mix inh: 6; CatL block: -1; CatB inh: 3

What do the screens show for `Cc1cc(OC(=O)c2ccccc2)n(CCC#N)n1`?
Htt clearance: 23; CatS inh: 14; WNV NS2B-NS3 inh: -11*; CatB mix inh: 19; CatL block: 4; CatB inh: 8

What do the screens show for `Cc1nnc(SCC(N)=O)n1CCc1ccccc1`?
Htt clearance: 71*

How did Cc1ccccc1NC(=O)CSc1nc(N)c(C#N)c(-c2cccs2)c1C#N do in these assays?
Htt clearance: 0; CatS inh: 18; WNV NS2B-NS3 inh: 0.71; CatB mix inh: 5; CatL block: -19; CatB inh: -3

Results for CCc1nc(N)c(C#N)c(-c2cccn2C)c1C ?
WNV NS2B-NS3 inh: -6.8*

How did CC(C)c1noc2ncc(C(=O)c3cc(Cl)cc(Cl)c3O)cc12 do in these assays?
Htt clearance: -4

Results for COc1cccc(-c2nnc(SCC(=O)Nc3ccc4c(c3)OCCO4)n2Cc2ccco2)c1 ?
CatS inh: -9; WNV NS2B-NS3 inh: -0.31; CatB mix inh: 2; CatL block: -7; CatB inh: 0

How did O=C(OC(C(=O)NCc1cccs1)c1ccccn1)c1cccs1 (stereo unspecified) do in these assays?
CatS inh: 5; WNV NS2B-NS3 inh: -0.71; CatB mix inh: 28*; CatL block: 19; CatB inh: 35*

What do the screens show for `CC1CCN(C(=O)C2CCN(C(=O)c3cc4sccc4n3Cc3ccc(F)cc3)CC2)CC1`?
CatS inh: -2; WNV NS2B-NS3 inh: -1.3; CatB mix inh: 1; CatL block: 54*; CatB inh: 1

Results for Cc1onc(-c2ccccc2)c1C(=O)N1CCc2ccccc21 ?
Htt clearance: 4; CatS inh: 4; WNV NS2B-NS3 inh: -1.9; CatB mix inh: 1; CatB inh: 0

Results for O=C(CSc1nc2ccccc2[nH]1)NCCN1CCCCC1 ?
Htt clearance: 0; CatS inh: -1; WNV NS2B-NS3 inh: -1.8; CatB mix inh: 1; CatL block: 52*; CatB inh: 1

Results for Cc1ccc(N(CC(=O)NC2CCC(C)CC2)S(=O)(=O)c2cccnc2)cc1 (stereo unspecified) ?
CatS inh: 4; WNV NS2B-NS3 inh: 2.1; CatB mix inh: 34; CatL block: 72*; CatB inh: 7

Results for CCn1c(=O)c2cc(C(=O)N3CCN(C(=O)c4ccco4)CC3)sc2c2ccccc21 ?
CatS inh: -4; WNV NS2B-NS3 inh: -0.97; CatB mix inh: 1; CatL block: -8; CatB inh: -2

Results for CCN(CC)Cc1c(O)ccc2c([N+](=O)[O-])c(C)n(-c3ccc(OC)cc3)c12 ?
Htt clearance: 71*

How did O=C(COC(=O)CN1C(=O)c2ccccc2C1=O)Nc1ncc(Cl)cc1Cl do in these assays?
CatS inh: -8; WNV NS2B-NS3 inh: -0.91; CatB mix inh: 2; CatL block: -1; CatB inh: -4

What do the screens show for `CCOc1ccccc1NC(=O)C1CCN(c2ccc(S(=O)(=O)N3CCCC3)cc2)CC1`?
Htt clearance: 72*; CatS inh: 13; WNV NS2B-NS3 inh: -1.5; CatB mix inh: 4; CatL block: 17; CatB inh: 3

How did CC(NS(=O)(=O)c1ccc(Cl)cc1)C(c1cccs1)N1CCN(C)CC1 (stereo unspecified) do in these assays?
Htt clearance: 77*; WNV NS2B-NS3 inh: 0.12

What do the screens show for `COc1ccc(N2CCC(CNC(=O)Nc3ccc(OC)cc3OC)C2)cc1` (stereo unspecified)?
Htt clearance: 26; CatS inh: -4; WNV NS2B-NS3 inh: 1.1; CatB mix inh: 5; CatL block: -3; CatB inh: 1

What do the screens show for `Cc1ccc(C)n1-c1ccc(N2CCOCC2)cc1`?
Htt clearance: 97*; CatS inh: 9; WNV NS2B-NS3 inh: -0.19; CatB mix inh: 8; CatL block: 6; CatB inh: 3

Results for CCOc1ccccc1NC(=O)C1CCN(S(=O)(=O)c2ccc(OC)c(OC)c2)CC1 ?
CatS inh: 18; WNV NS2B-NS3 inh: 0.33; CatB mix inh: 7; CatL block: 9; CatB inh: 8

How did CN(C)c1nc(C#N)nc(N2CCOCC2)n1 do in these assays?
Htt clearance: -8

Results for CCCCC(CC)CNC(=O)c1cccs1 (stereo unspecified) ?
Htt clearance: -5; CatS inh: -18; WNV NS2B-NS3 inh: -1.2; CatB mix inh: -8; CatB inh: -3

What do the screens show for `CCN1CCN(C(=O)C2c3cc(OC)c(OC)cc3C(=O)N3CCc4ccccc4C23)CC1` (stereo unspecified)?
Htt clearance: 6; CatS inh: -5; WNV NS2B-NS3 inh: -3.2*; CatB mix inh: 2; CatL block: 10; CatB inh: 2

How did CCCC1CCc2c(sc(NC(=O)OCC)c2C#N)C1 (stereo unspecified) do in these assays?
Htt clearance: 40

Results for Cc1nnc(SCC(=O)NC(C)(C)C)n1CCc1ccccc1 ?
CatS inh: -11; WNV NS2B-NS3 inh: -0.41; CatB mix inh: 7; CatL block: -3; CatB inh: -4

How did COc1ccc(CN2CCN(C)CC2)cc1OCc1ccccc1 do in these assays?
Htt clearance: 74*; CatS inh: 1; WNV NS2B-NS3 inh: -0.46; CatB mix inh: 2; CatL block: 19; CatB inh: 3

How did Nc1nonc1C(=O)NCCNCc1ccccc1OCc1ccccc1F do in these assays?
CatS inh: 10; WNV NS2B-NS3 inh: -0.09; CatB mix inh: 25; CatL block: 16; CatB inh: 23*

How did COc1ccc(CCNC(=O)CSc2nc(N)c(C#N)c(-c3cccs3)c2C#N)cc1OC do in these assays?
Htt clearance: 72*; CatS inh: -6; WNV NS2B-NS3 inh: -0.18; CatB mix inh: 1; CatL block: 10; CatB inh: 4
